# PubChem BioAssay (NCI)
# The panel holds about 83,000 compounds, 20% with a hit somewhere; the sample as a whole holds those more often.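 48-hour exposure, single concentration, 96-well plates; percent growth endpoint where 0 means no net growth. Active: below 10.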 A number with no mark means an inactive call. Activity calls are given as the source filed them.
# Test system: SK-MEL-28 melanoma
# Assay: NCI-60 one-dose screen, 48 h (100 = growth as untreated, 0 = no growth, -100 = all killed)
# Conditions: 10 µM unless noted
row,SMILES,growth
1,CCCCCCCC[C@@H]1N[C@@H](C(=O)OC)Cc2c1[nH]c1ccccc21,94.2%
2,COC(=O)c1cc(N=C2NC(=O)/C(=C/C=C/c3ccccc3)S2)ccc1O,65.4%
3,CSc1nnc(-c2cc3c([nH]c4ccccc43)c(-c3cccc(O)c3)n2)n1-c1ccccc1,36.2%
4,Cc1ccc(-c2nc([P+](c3ccccc3)(c3ccccc3)c3ccccc3)c(S(=O)(=O)c3ccc(C)cc3)o2)cc1,24.6%
5,O=S(=O)(NCCNc1nccc(-c2c(-c3ccc(F)c(O)c3)nc3occn23)n1)c1ccc(Cl)cc1,40.1%
6,COc1ccc2c(c1)c(-c1nc(-c3c[nH]c4ccncc34)cs1)cn2C,-95.7% (active)
7,CC(C)c1ccc(C(=O)Nc2nc3ccc(O)c(CN(C)C)c3s2)cc1,96.1%
8,O=C1Nc2ccccc2/C1=C/c1nc2ccccc2c(=O)[nH]1,109%
9,O=C(c1ccccc1)c1ccc(C2CCCCC2)cc1,103%
10,C=CC(=O)N1CCN(c2cccc(Oc3nccc(Nc4nnc(-c5ccc(Br)cc5)s4)n3)c2)CC1,67.1%
11,O=C1C(Cl)=C(Nc2ccc(S(=O)(=O)N3CCOCC3)cc2)C(=O)c2ccccc21,47.5%
12,CCOC(=O)C1=C(C)NC(=O)NC1c1c(Cl)n(CCCl)c2ccccc12 (centres undefined),108%
13,CCCC/C=C/[C@@H]1C[C@H]1CCO,98.1%
14,C=C(CBr)[C@@H]1CC[C@]2(C(=O)O)CC[C@]3(C)[C@H](CC[C@@H]4[C@@]5(C)CCC(=O)C(C)(C)[C@@H]5CC[C@]43C)[C@@H]12,88.7%
15,CC/C=C\C[C@H](O)C/C=C1/C(=O)C=C[C@@H]1C/C=C\CCCC(=O)N(C)C,21.5%
16,CNC(=O)c1[nH]cc(-c2ccc(OC)cc2)c1-c1cc(OC)c2c(c1OC)OCO2,101%
17,O=C(/C=C/c1cccs1)Nc1ncc(Cc2ccccc2F)s1,54.4%
18,CCCn1cc2c(=O)nc3sc(Cc4ccccc4)c(C)n3c2n1,123%
19,CCC(C)N(CCNc1cc(OC)cc2cccnc12)CC(C)C (centres undefined),109%
20,C1CCC([PH+](C2CCCCC2)C2CCCCC2[PH+](C2CCCCC2)C2CCCCC2)CC1.[Au].[CH-]1CCCCC1C1CCCC[N-]1 (centres undefined),-83.2% (active)

row,SMILES,growth
1,O=C1/C(=C/c2ccccc2Br)COc2ccc(O)cc21,101%
2,O=C(Nc1ccccc1O)c1ccc(CNC(=O)c2sccc2Nc2ccnc(C(F)(F)F)c2)cc1,63.6%
3,N#Cc1c(-c2ccc(Cl)cc2)nc(NN2C(=O)c3ccccc3C2=O)nc1N1CCOCC1,117%
4,O=C(OC(CO)C(=O)NC12CC3CC(CC(C3)C1)C2)c1ccc(Cl)cc1 (centres undefined),108%
5,COc1ccc(/C=N/C2=C(C#N)C(c3ccccc3)c3ccc4ccccc4c3O2)cc1 (centres undefined),41.4%
6,N=C(N)c1ccc(-c2ccc(-c3ccc(Cl)cc3Cl)s2)cc1,105%
7,O=C(/C=C/c1cccc(Cl)c1)c1ccc(Nc2nc(Nc3ccc(F)cc3)nc(Nc3ccc(Cl)cc3)n2)cc1,112%
8,COc1c(B(O)O)cccc1-c1nc2c(F)cc3[nH]ncc3c2c2c1CCCC2,2.91% (active)
9,N#Cc1ccc(O)c(C2=NCC(c3ccccc3)O2)c1 (centres undefined),86.4%
10,COC(=O)c1nc(-c2ccccc2)oc1S(=O)(=O)Cc1ccccc1,95.5%
11,OCCn1cc(-c2nc(-c3c[nH]c4ncccc34)cs2)c2cc(F)ccc21,89.8%
12,O=[N+]([O-])c1cccc(-c2nc3cc4nc5ccccc5[nH]c4cc3n2)c1,113%
13,CN(C)c1ccc(C(=O)OCCCCCCl)cc1,103%
14,CC(C)COc1nc2c(c(=O)n(C)c(=O)n2C)n1C,106%
15,Nc1nc(-c2ccc(Cl)cc2)nc2c1sc(=S)n2-c1ccccc1,55.7%
16,Cc1ccc(NC(=O)c2sc3nc(C)c(Br)c(C)c3c2N)cc1,75.4%
17,Cc1cc(N2CCCCC2)cc(C)c1-c1csc(NC(=O)c2ccncc2)n1,64.9%
18,CCN1C(=S)N(c2ccccc2)C2C1NN=c1s/c(=C3\C(=O)N(C(C)C)c4ccccc43)c(=O)n12 (centres undefined),102%
19,O=C(N(c1ccccc1)c1ccccc1)n1cc(I)c2nc(Cl)nc(Cl)c21,88.2%

# Test system: SK-MEL-2 melanoma
# Assay: as above
# Conditions: 10 µM unless noted
row,SMILES,growth
1,CCCCCCCC[C@@H]1N[C@@H](C(=O)OC)Cc2c1[nH]c1ccccc21,109%
2,COC(=O)c1cc(N=C2NC(=O)/C(=C/C=C/c3ccccc3)S2)ccc1O,74.1%
3,CSc1nnc(-c2cc3c([nH]c4ccccc43)c(-c3cccc(O)c3)n2)n1-c1ccccc1,12.9%
4,Cc1ccc(-c2nc([P+](c3ccccc3)(c3ccccc3)c3ccccc3)c(S(=O)(=O)c3ccc(C)cc3)o2)cc1,22.1%
5,O=S(=O)(NCCNc1nccc(-c2c(-c3ccc(F)c(O)c3)nc3occn23)n1)c1ccc(Cl)cc1,42.2%
6,COc1ccc2c(c1)c(-c1nc(-c3c[nH]c4ccncc34)cs1)cn2C,-45.2% (active)
7,CC(C)c1ccc(C(=O)Nc2nc3ccc(O)c(CN(C)C)c3s2)cc1,102%
8,O=C1Nc2ccccc2/C1=C/c1nc2ccccc2c(=O)[nH]1,103%
9,O=C(c1ccccc1)c1ccc(C2CCCCC2)cc1,110%
10,C=CC(=O)N1CCN(c2cccc(Oc3nccc(Nc4nnc(-c5ccc(Br)cc5)s4)n3)c2)CC1,54.7%
11,O=C1C(Cl)=C(Nc2ccc(S(=O)(=O)N3CCOCC3)cc2)C(=O)c2ccccc21,108%
12,CCOC(=O)C1=C(C)NC(=O)NC1c1c(Cl)n(CCCl)c2ccccc12 (centres undefined),106%
13,CCCC/C=C/[C@@H]1C[C@H]1CCO,98.7%
14,C=C(CBr)[C@@H]1CC[C@]2(C(=O)O)CC[C@]3(C)[C@H](CC[C@@H]4[C@@]5(C)CCC(=O)C(C)(C)[C@@H]5CC[C@]43C)[C@@H]12,79.7%
15,CC/C=C\C[C@H](O)C/C=C1/C(=O)C=C[C@@H]1C/C=C\CCCC(=O)N(C)C,29%
16,CNC(=O)c1[nH]cc(-c2ccc(OC)cc2)c1-c1cc(OC)c2c(c1OC)OCO2,105%
17,O=C(/C=C/c1cccs1)Nc1ncc(Cc2ccccc2F)s1,46.5%
18,CCCn1cc2c(=O)nc3sc(Cc4ccccc4)c(C)n3c2n1,93.7%
19,CCC(C)N(CCNc1cc(OC)cc2cccnc12)CC(C)C (centres undefined),110%
20,C1CCC([PH+](C2CCCCC2)C2CCCCC2[PH+](C2CCCCC2)C2CCCCC2)CC1.[Au].[CH-]1CCCCC1C1CCCC[N-]1 (centres undefined),-56.6% (active)

row,SMILES,growth
1,O=C1/C(=C/c2ccccc2Br)COc2ccc(O)cc21,107%
2,O=C(Nc1ccccc1O)c1ccc(CNC(=O)c2sccc2Nc2ccnc(C(F)(F)F)c2)cc1,0.0247% (active)
3,N#Cc1c(-c2ccc(Cl)cc2)nc(NN2C(=O)c3ccccc3C2=O)nc1N1CCOCC1,110%
4,O=C(OC(CO)C(=O)NC12CC3CC(CC(C3)C1)C2)c1ccc(Cl)cc1 (centres undefined),106%
5,COc1ccc(/C=N/C2=C(C#N)C(c3ccccc3)c3ccc4ccccc4c3O2)cc1 (centres undefined),49.4%
6,CC(C)c1ccc(C(=O)Nc2sc3c(c2C(N)=O)CCC(=O)C3)cc1,-21.5% (active)
7,N=C(N)c1ccc(-c2ccc(-c3ccc(Cl)cc3Cl)s2)cc1,104%
8,O=C(/C=C/c1cccc(Cl)c1)c1ccc(Nc2nc(Nc3ccc(F)cc3)nc(Nc3ccc(Cl)cc3)n2)cc1,72.2%
9,COc1c(B(O)O)cccc1-c1nc2c(F)cc3[nH]ncc3c2c2c1CCCC2,-6.26% (active)
10,N#Cc1ccc(O)c(C2=NCC(c3ccccc3)O2)c1 (centres undefined),50.6%
11,COC(=O)c1nc(-c2ccccc2)oc1S(=O)(=O)Cc1ccccc1,80.2%
12,OCCn1cc(-c2nc(-c3c[nH]c4ncccc34)cs2)c2cc(F)ccc21,66.2%
13,O=[N+]([O-])c1cccc(-c2nc3cc4nc5ccccc5[nH]c4cc3n2)c1,93.4%
14,CN(C)c1ccc(C(=O)OCCCCCCl)cc1,94.7%
15,CC(C)COc1nc2c(c(=O)n(C)c(=O)n2C)n1C,36.1%
16,Nc1nc(-c2ccc(Cl)cc2)nc2c1sc(=S)n2-c1ccccc1,83.7%
17,Cc1ccc(NC(=O)c2sc3nc(C)c(Br)c(C)c3c2N)cc1,82.6%
18,Cc1cc(N2CCCCC2)cc(C)c1-c1csc(NC(=O)c2ccncc2)n1,95.6%
19,CCN1C(=S)N(c2ccccc2)C2C1NN=c1s/c(=C3\C(=O)N(C(C)C)c4ccccc43)c(=O)n12 (centres undefined),107%
20,O=C(N(c1ccccc1)c1ccccc1)n1cc(I)c2nc(Cl)nc(Cl)c21,70.5%
